Assay results: PubChem BioAssay AID504321 (NMMLSC, 2011)
A number with no mark means an inactive call. The source made the active and inactive calls.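 Rule for the calls: active = GFP response vs DMSO above 150% with enough events counted; inconclusive = fewer than 70 events counted for a yeast strain; inactive = the rest.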

Assay: MEP2-GFP expression modulation in yeast, confirmation, flow cytometry, third cherry pick, S. cerevisiae (AID 504321);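 note: median per-cell GFP fluorescence by flow cytometry across all yeast cells; ratio of sample to DMSO median GFP so 100% equals the DMSO level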
Settings: S. cerevisiae MEP2-GFP strain, 3 h, at 10 µM, hits give high values

| SMILES | GFP response vs DMSO |
| --- | --- |
| C/C(=N\NC(=O)c1ccccc1)c1ccccc1F | 116% |
| FC(F)Oc1cccc2cccnc12 | 110% |
| Cc1cc(C)c2ccc(C(=O)O)nc2c1O | 112% |
| O=C(Nc1ccccc1)O/N=C1/CCCc2occc21 | 112% |
| CN1CCN(C(=O)c2cc(COc3ccc(F)cc3Cl)on2)CC1c1ccccc1 (centres undefined) | 101% |
| C/C(=N\NC(=O)c1cccc2ccccc12)c1cccnc1 | 108% |
| CCN(CC)C(=O)Oc1cc(=O)n(C)c2ccccc12 | 112% |
| C=CCNc1nc(N)c([N+](=O)[O-])c(Nc2ccccc2OC)n1 | 103% |
| COCCCNc1nc(N)c([N+](=O)[O-])c(Nc2cc(OC)ccc2OC)n1 | 110% |
| COc1ccccc1-c1cc(C(F)(F)F)nc(S(=O)(=O)CCCC(=O)NC(C)C)n1 | 110% |
| CCCCC(=O)NCCc1cc2c(OC)ccc(OC)c2[nH]c1=O | 108% |
| Oc1ccc(F)c2cccnc12 | 116% |
| Cc1ccc2nc(-c3ccc(NC(=O)c4cccnc4)cc3)oc2c1 | 114% |
| Cc1ccc(C)c(Nc2ncnc(N)c2[N+](=O)[O-])c1 | 108% |
| CCCC(=O)Nn1cnc2c(c1=O)C1(CCCC1)Cc1ccccc1-2 | 105% |
| Cc1cccc(Nc2cc(=O)[nH]c(=O)[nH]2)c1 | 108% |
| COc1ccc(NC(=O)ON=C2c3ccccc3-c3ccccc32)cc1 | 105% |
| COc1cccc(N/C=C/C(=O)c2ccc(Cl)cc2)c1 | 114% |
| Cc1cc(C)c2ccc(N)nc2c1O | 108% |
| COc1ccc(N/C=C/C(=O)c2ccc(Cl)cc2)cc1 | 116% |

| SMILES | GFP response vs DMSO |
| --- | --- |
| Cc1ccc(C(=O)/C=C/Nc2cccc(O)c2)cc1 | 116% |
| COCCNc1nc(N)c([N+](=O)[O-])c(Nc2ccc(F)cc2)n1 | 105% |
| CNc1nc(C)c([N+](=O)[O-])c(Nc2ccc(OC)cc2)n1 | 105% |
| CC(=O)CC(=O)Nc1ccc(C(N)=O)cc1 | 112% |
| CNc1nc(N)c([N+](=O)[O-])c(Nc2cccc(Cl)c2)n1 | 170% (active) |
| C[n+]1cccc2c(Br)ccc([O-])c21 | 114% |
| COc1cccc(N/C=C/C(=O)c2ccc(C)cc2)c1 | 112% |
| Nc1ncnc(Nc2cc(Cl)cc(Cl)c2)c1[N+](=O)[O-] | 108% |
| COc1ccc(OC)c(N/C(C)=C/C(=O)c2ccccc2)c1 | 114% |
| Cc1ccc(Nc2nc(N)[nH]c(=O)c2N=O)cc1 | 108% |
| O=C(O)c1ccc(C=NNC(=O)c2cccc3ccccc23)cc1 | 103% |
| Cc1nc(Nc2ccc(Br)cc2Br)c([N+](=O)[O-])c(=O)[nH]1 | 112% |
| O=C(Nc1cccc2ccccc12)ON=C1CCCCC1 | 121% |
| COc1cccc2c(=O)c(C(=O)O)c[nH]c12 | 116% |
| Nc1ccc(O)c2c1C(=O)c1ccccc1C2=O | 112% |
| Cc1cccc(N/C=C/C(=O)c2ccc(Cl)cc2)c1 | 112% |
| O=C(Nc1ccccc1Cl)ON=C1c2ccccc2-c2ccccc21 | 108% |
| Cc1ccc2c(Cl)cc(Cl)c(OCC(=O)O)c2n1 | 108% |
| Nc1cc(C(=O)O)c(N)c2c1C(=O)c1ccccc1C2=O | 110% |
